In PubChem BioAssay AID463082 (The Scripps Research Institute Molecular Screening Center, 2010):
Screen size: about 330,000 compounds; about 4,900 (1.5%) were called active. The entries come from a sample that favours actives as a whole. Unmarked numbers belong to inactive results.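 The calls were made as follows: active = inhibition above the mean inhibition across the screen plus 3 SD (cut at about 25% in these data); inactive = the rest.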

Each molecule was assayed against Platelet-activating factor acetylhydrolase (Homo sapiens) (UniProt Q13093) (assay: inhibition of plasma PAF acetylhydrolase – biochemical, fluorescence polarization, human, primary screen (AID 463082;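 also: inhibitors block binding of the rhodamine activity-based probe so polarization drops; 0% = enzyme with DMSO and 100% = wells lacking pPAFAH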)). Conditions: recombinant pPAFAH, FP-rhodamine probe fluorescence polarization; at 3.39 µM; active compounds read high.
Chain of Platelet-activating factor acetylhydrolase (Homo sapiens) (Q13093 whole entry, looked up): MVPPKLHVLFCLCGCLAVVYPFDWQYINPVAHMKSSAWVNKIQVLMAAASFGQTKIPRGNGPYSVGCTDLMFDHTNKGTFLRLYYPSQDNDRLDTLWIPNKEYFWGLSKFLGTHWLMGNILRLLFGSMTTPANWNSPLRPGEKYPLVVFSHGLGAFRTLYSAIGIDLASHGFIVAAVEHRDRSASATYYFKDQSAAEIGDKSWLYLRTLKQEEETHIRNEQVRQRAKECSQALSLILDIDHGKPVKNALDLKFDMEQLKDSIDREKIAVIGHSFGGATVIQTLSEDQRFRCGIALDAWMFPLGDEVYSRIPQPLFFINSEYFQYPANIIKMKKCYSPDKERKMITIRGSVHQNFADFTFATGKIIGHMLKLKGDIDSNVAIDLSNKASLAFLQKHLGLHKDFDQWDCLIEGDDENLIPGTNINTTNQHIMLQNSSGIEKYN

SMILES	inhibition
O=C(O)c1cccc(NC(=S)N/N=C/c2c[nH]c3ccccc23)c1	26.4% (active)
CC(Oc1ccc(F)cc1F)C(=O)/C=C/N(C)C (stereo not drawn)	0.46%
CCOC(=O)C(C)Oc1cccc2c(=O)n(CC(=O)NCCc3ccc(OC)c(OC)c3)ccc12 (stereo not drawn)	0.87%
CN(C)S(=O)(=O)c1ccc(N2CCCC2)c(C(=O)NCc2ccccc2)c1	27.1% (active)
CN(C)S(=O)(=O)N1CCC(Oc2cccc(C(=O)NCCCC3CCCC3)c2)CC1	3.19%
O=[N+]([O-])c1ccc(N2CCN(S(=O)(=O)c3ccccc3)CC2)cc1N1CCc2ccccc2C1	-4.15%
Cc1ccc2nc(SCC(=O)Nc3cccc4ccccc34)nc(=O)n2c1	3.47%
COc1ccc(OC)c(Nc2nc(-c3ccc(O)c(O)c3)cs2)c1	49.9% (active)
Cc1ccc(S(=O)(=O)NCc2csc(C)n2)c(C)c1	57.6% (active)
CCN1CCN(C(=O)CCN2C(=O)c3ccccc3C2=O)CC1	-1.23%
COc1ccc(NC(C)=O)cc1NC(=O)CN1CCN(C2c3ccccc3-c3ccccc32)CC1	7.04%
N#CC1=C(N)C(C#N)(C#N)[C@H](c2ccsc2)[C@H]2COCC=C12	3.03%
COc1cccc(CNC(=O)CCC2CCCN(C(=O)c3ccoc3C)C2)c1 (stereo not drawn)	5.56%
Cc1cc(C(=O)CSc2nc(N)cc(=O)[nH]2)c(C)n1Cc1ccco1	13.6%
O=C(CCC1CCCCC1)Nc1cc(C(F)(F)F)ccc1N1CCOCC1	37.1% (active)
CC(C)C1N=C2c3ccccc3N=C(SCC(=O)c3ccc(O)c(O)c3)N2C1=O (stereo not drawn)	55.4% (active)
CC(C)Oc1ccccc1C(=O)NC(CO)C(=O)O (stereo not drawn)	2.51%
Cc1ccc(C(=O)NCC(=O)OCC(=O)NC2CCCCCCC2)cc1	9.66%
CC(=O)N1CCN(C(=O)c2cc(-c3ccc(Cl)s3)nc3ccccc23)CC1	3.56%
CCOc1ccc(NS(=O)(=O)c2ccc(C(=O)NCC(c3ccccc3OC)N3CCCC3)cc2)cc1 (stereo not drawn)	51.8% (active)

SMILES	inhibition
Cc1ccc(C2(C(F)(F)F)N=C3Sc4cc(C)cc(C)c4N3C(=O)N2)cc1 (stereo not drawn)	2.43%
Cc1cccc(Cn2cnc3c(N)c(C)c(C)cc32)c1	9.5%
COC(=O)c1onc(-c2c(OC)cc(OC)cc2OC)c1C(=O)OC	-0.73%
CCc1ccc(NC(=O)CN2C(=O)CSC2=O)cc1	-3.77%
CS/C(=C\C(=O)c1ccco1)Nc1ccccc1Cl	3.63%
COCCNC(=O)/C(C#N)=C/c1cccc(OCc2ccccc2)c1	2.65%
CCn1nc(C)c(NC(=O)/C=C/c2ccc(OC)c(COc3ccc(Br)cc3)c2)c1C	7.11%
COc1ccc(NC(=O)C(NC(C)=O)C(=O)NCc2ccccc2Cl)cc1 (stereo not drawn)	-2.3%
CC(C)(C)NC(=O)C(c1ccc(Cl)cc1)N(CCO)C(=O)c1snc(C(N)=O)c1N (stereo not drawn)	-1.41%
Cc1ccc(S(=O)(=O)Oc2ccc(/C=N/NC(=O)c3c(Cl)cnn3C)cc2)cc1	4.46%
O=C(c1ccco1)N(Cc1nc2ccccc2c(=O)[nH]1)C1CCCC1	2.71%
Cc1ccc(NC(=O)CSc2nc(CSc3ccc(C)cc3)cc(=O)[nH]2)cc1	17.3%
O=C(COc1ccc(/C=N/NS(=O)(=O)c2ccccc2)cc1)NCCc1ccccc1	4.79%
CC(=O)Nc1ccc(S(=O)(=O)NC(C)C(=O)OCC(=O)NC2CCCC2)cc1 (stereo not drawn)	-1.59%
COc1ccc(CNc2cc(C)cc(C)c2)cc1OC	0.82%
CN(C)[C@@H]1C(=O)C(C(N)=O)=C(O)[C@@]2(O)C(=O)C3=C(O)c4c(O)ccc(Cl)c4[C@@H](O)[C@H]3C[C@@H]12	49.4% (active)
CCCn1c(SCC(=O)c2ccc3c(c2)OCCO3)nnc1C(C)C	3.84%
CCCc1ccc(C(=O)[C@@H]2[C@@H](C(C)=O)N3c4ccc(F)cc4C=C[C@@H]3[C@@]23C(=O)Nc2ccccc23)cc1	2.89%
O=C(CCCN1C(=O)/C(=C/c2cccs2)SC1=S)Nc1ccc(O)cc1	1.25%
O=C(NCc1cccnc1)c1cn(-c2ccccc2)nc1-c1cccs1	-4.38%

SMILES	inhibition
O=C(COC(=O)COc1cccc(F)c1)NCC1CCCCC1	7.16%
COc1ccc(CCNC(=O)Cc2ccc(C)cc2)cc1OC	0.86%
Oc1cccc(/C=N/Nc2ccc(Cl)nn2)c1O	54.6% (active)
O=C(/C=C/c1cccs1)c1cc(Cl)ccc1OC(=O)N1CCOCC1	42.8% (active)
O=C(NCCc1ccccn1)c1cc(C(=O)C2CCCCC2)c[nH]1	4.41%
CCN(C(=O)c1cc([N+](=O)[O-])ccc1NCc1cccnc1)c1ccccc1	-0.13%
C[C@H](NC(=O)c1ccccc1Cl)C(=O)OCCOc1cccc(Cl)c1	0.09%
CCOC(=O)C1CCN(Cc2coc3ccc(Cl)cc3c2=O)CC1	-3.13%
N#CC1=C(N)Oc2cc(O)ccc2C1C1CCCCC1 (stereo not drawn)	2.82%
Cc1cc(C)c2nc(SCC(=O)N(C)C3CCS(=O)(=O)C3)cc(C)c2c1 (stereo not drawn)	4.97%
CCCN(CC(=O)Nc1ccccc1C)C(=O)c1ccc2[nH]c3c(c2c1)CC(C)CC3 (stereo not drawn)	2.57%
COc1cccc2c(C)c(C(=O)O)[nH]c12	40% (active)
O=C(Nc1ccc(-c2ccc3nncn3n2)cc1)C1CCCCC1	3.72%
CC(=O)N1CCN(c2ccc(NCc3ccc(C(C)C)cc3)cc2)CC1	30.8% (active)
CCCc1cc(=O)[nH]c(SCC(=O)N2C(C)CCCC2C)n1 (stereo not drawn)	8.03%
Cc1cc(C(=O)CSc2nc(N)cc(=O)[nH]2)c(C)n1-c1cccc(F)c1	56.4% (active)
C=C(C)CNC(=O)c1ccc(OC2CCN(C(=O)COC)CC2)cc1	-1.41%
Cn1c(SCC(=O)Nc2ccc(N3CCOCC3)cc2)nnc1C(F)(F)F	-4.91%
